Results published in PubChem BioAssay AID1159580 (chemical genetic matrix, 2015).
Several values for one entry are separate records, joined by “and”; a condition that tells them apart may be missing. Equal values may be shown once. Out of some 5,500 compounds screened, about 2,000 (36%) were called active. Inconclusive results (about 18%) are left out. No stated cut-off is given here; in the data, active means normalized growth mostly below about 0.91 (no sharp cut-off); inconclusive means no clear call, values can overlap the other calls; inactive means mostly above about 0.92. Some of the results follow.

Test: chemical genetic growth profiling, strain panel (AID 1159580);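 further: tested at 20 µM; growth read once vehicle control cultures reached saturation at 30 °C; 1 = growth at the plate median or of vehicle wells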
Details: S. cerevisiae deletion strains, growth OD

Measured: normalized growth

COc1cc([C@@H]2c3cc4c(cc3C(O[C@@H]3O[C@@H]5CO[C@@H](c6cccs6)OC5[C@H](O)[C@H]3O)C3COC(=O)[C@@H]32)OCO4)cc(OC)c1O (stereo not given in full)
inactive: locus YAL013W, strain DEP1, stronger effect = lower value 1.01 | locus YAL021C, strain ccr4, stronger effect = lower value 0.986 | locus YAL026C, strain drs2, stronger effect = lower value 0.957 | locus YAL030W, strain snc1, stronger effect = lower value 0.995 | locus YBL061C, strain skt5, stronger effect = lower value 0.981 | locus YBR009C, strain hhf1, stronger effect = lower value 0.955 | locus YBR021W, strain FUR4, stronger effect = lower value 1 | locus YBR023C, strain chs3, stronger effect = lower value 1.01 | locus YBR171W, strain sec66, stronger effect = lower value 0.981 | locus YBR229C, strain ROT2, stronger effect = lower value 1 | locus YBR231C, strain swc5, stronger effect = lower value 0.997 | locus YBR279W, strain paf1, stronger effect = lower value 0.967 | locus YCL011C, strain gbp2, stronger effect = lower value 0.987 | locus YCL016C, strain dcc1, stronger effect = lower value 1.02 | locus YCL029C, strain bik1, stronger effect = lower value 1.03 | locus YCL061C, strain MRC1, stronger effect = lower value 0.969 | locus YCL069W, strain vba3, stronger effect = lower value 0.971 | locus YCR088W, strain abp1, stronger effect = lower value 0.984 | locus YDL005C, strain med2, stronger effect = lower value 0.971 | locus YDL035C, strain GPR1, stronger effect = lower value 1.02 | locus YDL040C, strain nat1, stronger effect = lower value 0.982 | locus YDL074C, strain BRE1, stronger effect = lower value 0.996 | locus YDL101C, strain DUN1, stronger effect = lower value 1.01 | locus YDL134C, strain PPH21, stronger effect = lower value 1.01 | locus YDL185W, strain tfp1, stronger effect = lower value 1.03 | locus YDL192W, strain arf1, stronger effect = lower value 1.02 | locus YDR001C, strain nth1, stronger effect = lower value 0.985 | locus YDR069C, strain doa4, stronger effect = lower value 0.983 | locus YDR101C, strain arx1, stronger effect = lower value 1 | locus YDR137W, strain rgp1, stronger effect = lower value 0.972 | locus YDR150W, strain NUM1, stronger effect = lower value 0.998 | locus YDR159W, strain sac3, stronger effect = lower value 0.932 | locus YDR162C, strain NBP2, stronger effect = lower value 1.01 | locus YDR195W, strain ref2 0.961 | locus YDR297W, strain sur2, stronger effect = lower value 0.992 | locus YDR318W, strain mcm21, stronger effect = lower value 1.02 | locus YDR334W, strain swr1, stronger effect = lower value 0.972 | locus YDR335W, strain msn5, stronger effect = lower value 0.99 | locus YDR388W, stronger effect = lower value 1.01 | locus YDR392W, strain spt3, stronger effect = lower value 0.97 | locus YDR502C, strain sam2, stronger effect = lower value 1.02 | locus YEL003W, strain gim4, stronger effect = lower value 0.969 | locus YEL037C, strain rad23, stronger effect = lower value 0.964 | locus YEL061C, strain CIN8 (second series), stronger effect = lower value 0.967 | locus YEL061C, strain CIN8, stronger effect = lower value 1 | locus YER015W, strain faa2, stronger effect = lower value 0.989 | locus YER016W, strain bim1, stronger effect = lower value 0.999 | locus YER110C, stronger effect = lower value 1.02 | locus YER111C, strain swi4, stronger effect = lower value 0.98 | locus YER155C, strain BEM2 (second series), stronger effect = lower value 1.01 | locus YER155C, strain BEM2, stronger effect = lower value 1 | locus YER167W, strain BCK2, stronger effect = lower value 1.01 | locus YFR010W, strain ubp6, stronger effect = lower value 0.956 | locus YGL078C, strain dbp3, stronger effect = lower value 1.02 | locus YGL086W, strain mad1, stronger effect = lower value 1.01 | locus YGL167C, strain pmr1, stronger effect = lower value 0.981 | locus YGL173C, strain kem1, stronger effect = lower value 0.983 | locus YGL227W, strain vid30, stronger effect = lower value 0.994 | locus YGL240W, strain doc1, stronger effect = lower value 1.01 | locus YGL248W, strain PDE1, stronger effect = lower value 1 | locus YGL253W, strain hxk2, stronger effect = lower value 0.964 | locus YGR135W, strain pre9, stronger effect = lower value 1.01 | locus YGR229C, strain SMI1, stronger effect = lower value 1 | locus YGR252W, strain gcn5, stronger effect = lower value 1.03 | locus YHR013C, strain ard1, stronger effect = lower value 0.997 | locus YHR027C, strain rpn1, stronger effect = lower value 0.975 | locus YHR030C, strain SLT2, stronger effect = lower value 1 and 1.02 | locus YHR079C, strain IRE1 (second series), stronger effect = lower value 1.02 | locus YHR079C, strain IRE1, stronger effect = lower value 1.01 | locus YHR094C, strain hxt1, stronger effect = lower value 1.01 | locus YHR129C, strain ARP1, stronger effect = lower value 1 | locus YHR142W, strain chs7, stronger effect = lower value 0.981 | locus YHR200W, strain rpn10, stronger effect = lower value 1.01 | locus YIL066C, strain RNR3, stronger effect = lower value 1.01 | locus YIL073C, strain SPO22, stronger effect = lower value 1.04 | locus YIL125W, strain kgd1, stronger effect = lower value 1.01 | locus YIR030C, strain dcg1, stronger effect = lower value 1.02 | locus YJL092W, strain hpr5, stronger effect = lower value 0.977 | locus YJL095W, strain BCK1 (second series), stronger effect = lower value 0.992 | locus YJL095W, strain BCK1, stronger effect = lower value 0.991 and 1 | locus YJL115W, strain asf1, stronger effect = lower value 0.96 | locus YJL129C, strain trk1, stronger effect = lower value 0.993 | locus YJL134W, strain LCB3, stronger effect = lower value 1 | locus YJL154C, strain vps35, stronger effect = lower value 0.979 | locus YJL164C, strain tpk1, stronger effect = lower value 0.962 | locus YJL166W, strain qcr8, stronger effect = lower value 1.01 | locus YJL168C, strain set2, stronger effect = lower value 1.01 | locus YJL187C, strain SWE1 (second series), stronger effect = lower value 1 | locus YJL187C, strain SWE1, stronger effect = lower value 0.984 | locus YJR043C, strain POL32, stronger effect = lower value 0.982
